Assay [1] concerns the target T1, Serine/threonine-protein kinase Nek9 (Homo sapiens) (UniProt Q8TD19).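 Also: each value is a mean percent inhibition of NEK9.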
T1 sequence (whole entry): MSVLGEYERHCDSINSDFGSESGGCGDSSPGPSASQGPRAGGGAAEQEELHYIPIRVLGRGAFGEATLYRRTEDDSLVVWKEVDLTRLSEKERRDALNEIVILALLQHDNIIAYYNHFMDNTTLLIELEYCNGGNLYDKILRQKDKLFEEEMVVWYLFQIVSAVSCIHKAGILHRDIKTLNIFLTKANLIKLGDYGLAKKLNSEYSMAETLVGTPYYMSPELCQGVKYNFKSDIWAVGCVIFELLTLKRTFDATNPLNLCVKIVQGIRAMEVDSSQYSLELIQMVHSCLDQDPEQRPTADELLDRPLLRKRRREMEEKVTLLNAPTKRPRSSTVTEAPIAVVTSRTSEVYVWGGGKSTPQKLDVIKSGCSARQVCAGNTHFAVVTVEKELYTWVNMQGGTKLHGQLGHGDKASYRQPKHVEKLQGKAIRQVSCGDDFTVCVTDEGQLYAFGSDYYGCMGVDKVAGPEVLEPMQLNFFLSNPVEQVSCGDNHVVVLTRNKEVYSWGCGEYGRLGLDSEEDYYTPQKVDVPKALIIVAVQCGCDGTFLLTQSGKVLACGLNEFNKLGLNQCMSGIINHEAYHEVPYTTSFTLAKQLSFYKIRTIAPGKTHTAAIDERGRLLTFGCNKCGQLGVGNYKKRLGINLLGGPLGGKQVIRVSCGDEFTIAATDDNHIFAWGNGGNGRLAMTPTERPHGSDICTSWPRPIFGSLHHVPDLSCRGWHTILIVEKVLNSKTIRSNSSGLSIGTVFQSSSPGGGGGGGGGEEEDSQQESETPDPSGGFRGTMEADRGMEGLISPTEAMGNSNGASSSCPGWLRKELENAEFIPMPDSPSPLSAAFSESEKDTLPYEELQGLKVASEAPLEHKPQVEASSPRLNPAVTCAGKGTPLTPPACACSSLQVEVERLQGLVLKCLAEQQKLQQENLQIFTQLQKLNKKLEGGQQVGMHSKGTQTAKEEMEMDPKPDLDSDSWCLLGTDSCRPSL
Conditions: at 1 µM.

The target of assay [2] is T2, Dual specificity protein kinase TTK (Homo sapiens) (UniProt P33981).
T2 sequence (whole entry): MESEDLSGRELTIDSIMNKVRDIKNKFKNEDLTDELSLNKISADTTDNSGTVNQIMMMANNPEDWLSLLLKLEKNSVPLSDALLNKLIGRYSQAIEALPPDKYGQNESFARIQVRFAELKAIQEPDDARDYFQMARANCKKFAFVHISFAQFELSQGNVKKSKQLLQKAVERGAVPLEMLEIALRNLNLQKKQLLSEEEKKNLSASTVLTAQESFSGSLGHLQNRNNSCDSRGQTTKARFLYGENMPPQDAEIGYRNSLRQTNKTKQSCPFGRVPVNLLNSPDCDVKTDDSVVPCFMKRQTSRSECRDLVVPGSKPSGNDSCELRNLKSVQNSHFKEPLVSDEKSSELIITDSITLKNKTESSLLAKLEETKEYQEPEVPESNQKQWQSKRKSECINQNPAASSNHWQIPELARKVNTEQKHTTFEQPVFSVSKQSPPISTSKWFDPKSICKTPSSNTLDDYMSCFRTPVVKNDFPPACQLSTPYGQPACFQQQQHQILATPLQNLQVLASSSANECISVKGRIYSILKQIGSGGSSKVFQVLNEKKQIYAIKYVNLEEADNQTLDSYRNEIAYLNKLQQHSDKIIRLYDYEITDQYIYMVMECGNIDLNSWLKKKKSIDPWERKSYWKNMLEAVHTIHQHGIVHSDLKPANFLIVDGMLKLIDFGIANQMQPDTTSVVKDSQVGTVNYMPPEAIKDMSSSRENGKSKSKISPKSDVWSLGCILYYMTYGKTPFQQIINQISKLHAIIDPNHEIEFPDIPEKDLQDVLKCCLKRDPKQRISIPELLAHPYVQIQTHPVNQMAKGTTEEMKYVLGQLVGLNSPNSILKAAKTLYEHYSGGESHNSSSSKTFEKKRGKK
Conditions: at 0.1 µM.

Assay [3] has as its system T3, Receptor-type tyrosine-protein kinase FLT3 (Homo sapiens), P36888 [D835Y].
T3 sequence (whole entry): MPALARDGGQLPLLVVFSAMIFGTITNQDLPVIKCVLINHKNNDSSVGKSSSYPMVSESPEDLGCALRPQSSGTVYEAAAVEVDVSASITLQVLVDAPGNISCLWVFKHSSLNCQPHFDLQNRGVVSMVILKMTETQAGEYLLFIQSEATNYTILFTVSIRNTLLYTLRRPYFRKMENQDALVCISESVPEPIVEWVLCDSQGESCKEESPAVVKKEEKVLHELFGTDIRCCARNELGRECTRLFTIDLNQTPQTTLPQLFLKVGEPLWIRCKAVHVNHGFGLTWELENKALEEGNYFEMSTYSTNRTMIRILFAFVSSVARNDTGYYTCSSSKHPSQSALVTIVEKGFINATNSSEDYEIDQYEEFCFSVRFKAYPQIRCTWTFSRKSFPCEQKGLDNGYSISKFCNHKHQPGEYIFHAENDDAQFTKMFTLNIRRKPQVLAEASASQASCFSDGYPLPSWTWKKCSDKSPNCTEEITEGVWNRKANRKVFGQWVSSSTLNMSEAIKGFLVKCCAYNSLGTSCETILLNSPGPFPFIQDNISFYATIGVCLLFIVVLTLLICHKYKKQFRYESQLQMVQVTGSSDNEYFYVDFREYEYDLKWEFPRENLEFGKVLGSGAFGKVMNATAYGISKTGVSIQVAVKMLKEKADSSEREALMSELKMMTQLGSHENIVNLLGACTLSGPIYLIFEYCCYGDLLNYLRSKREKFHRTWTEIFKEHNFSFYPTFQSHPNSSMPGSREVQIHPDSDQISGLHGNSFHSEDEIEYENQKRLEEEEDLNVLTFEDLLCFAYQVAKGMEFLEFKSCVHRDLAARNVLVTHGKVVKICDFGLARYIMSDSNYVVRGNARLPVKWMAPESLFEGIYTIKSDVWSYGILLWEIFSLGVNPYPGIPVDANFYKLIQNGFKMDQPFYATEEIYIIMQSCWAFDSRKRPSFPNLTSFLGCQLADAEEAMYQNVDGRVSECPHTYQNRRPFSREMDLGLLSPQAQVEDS
The settings on record: at 1 µM.

Assay [4] addresses Vascular endothelial growth factor receptor 3 (Homo sapiens) (UniProt P35916). The settings on record: at 0.1 µM.
For assay [5] the target is unchanged. Conditions: at 1 µM.
Assay [6] has as its target Macrophage colony-stimulating factor 1 receptor (Homo sapiens) (UniProt P07333). The settings on record: at 0.1 µM.
Assay [7] has the same target. The settings on record: at 1 µM.
Assay [8] addresses Tyrosine-protein kinase Fyn (Homo sapiens) (UniProt P06241). Conditions: at 0.1 µM.
The target is the same in assay [9]. The settings on record: at 1 µM.
Assay [10] has as its target Tyrosine-protein kinase HCK (Homo sapiens) (UniProt P08631). Conditions: at 0.1 µM.
Assay [11] has the same target. Conditions: at 1 µM.
Assay [12] concerns the target Insulin-like growth factor 1 receptor (Homo sapiens) (UniProt P08069). Conditions: at 0.1 µM.
Assay [13] shares this target. The settings on record: at 1 µM.
For assay [14], the target named is Insulin receptor (Homo sapiens) (UniProt P06213). Conditions: at 0.1 µM.
For assay [15] the target is unchanged. Conditions: at 1 µM.
The target in assay [16] is Insulin receptor-related protein (Homo sapiens) (UniProt P14616). Conditions: at 0.1 µM.
Assay [17] has the same target. Conditions: at 1 µM.
Assay [18] deals with T4, Tyrosine-protein kinase ITK/TSK (Homo sapiens) (UniProt Q08881).
T4 sequence (whole entry): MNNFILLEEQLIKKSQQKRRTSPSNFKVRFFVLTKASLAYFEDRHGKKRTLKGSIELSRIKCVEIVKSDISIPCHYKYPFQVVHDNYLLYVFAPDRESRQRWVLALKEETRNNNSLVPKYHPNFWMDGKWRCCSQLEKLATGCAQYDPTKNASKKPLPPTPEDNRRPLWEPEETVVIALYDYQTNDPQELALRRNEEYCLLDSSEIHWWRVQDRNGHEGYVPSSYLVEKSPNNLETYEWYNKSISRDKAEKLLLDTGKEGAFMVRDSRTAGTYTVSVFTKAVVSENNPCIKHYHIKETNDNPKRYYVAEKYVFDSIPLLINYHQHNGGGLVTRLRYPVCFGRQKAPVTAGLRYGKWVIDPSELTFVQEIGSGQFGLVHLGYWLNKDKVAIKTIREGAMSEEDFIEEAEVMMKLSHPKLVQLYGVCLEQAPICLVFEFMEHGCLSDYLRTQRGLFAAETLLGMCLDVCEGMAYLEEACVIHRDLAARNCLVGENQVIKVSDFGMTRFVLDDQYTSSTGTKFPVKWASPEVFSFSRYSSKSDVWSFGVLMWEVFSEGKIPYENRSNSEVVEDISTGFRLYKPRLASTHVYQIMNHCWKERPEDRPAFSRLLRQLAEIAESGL
Conditions: at 0.1 µM.

For assay [19], the target named is Serine/threonine-protein kinase PLK1 (Homo sapiens) (UniProt P53350). Conditions: at 0.1 µM.
The target is the same in assay [20]. Conditions: at 1 µM.

Sequence of Insulin receptor (Homo sapiens) (P06213 28-758 limits assumed): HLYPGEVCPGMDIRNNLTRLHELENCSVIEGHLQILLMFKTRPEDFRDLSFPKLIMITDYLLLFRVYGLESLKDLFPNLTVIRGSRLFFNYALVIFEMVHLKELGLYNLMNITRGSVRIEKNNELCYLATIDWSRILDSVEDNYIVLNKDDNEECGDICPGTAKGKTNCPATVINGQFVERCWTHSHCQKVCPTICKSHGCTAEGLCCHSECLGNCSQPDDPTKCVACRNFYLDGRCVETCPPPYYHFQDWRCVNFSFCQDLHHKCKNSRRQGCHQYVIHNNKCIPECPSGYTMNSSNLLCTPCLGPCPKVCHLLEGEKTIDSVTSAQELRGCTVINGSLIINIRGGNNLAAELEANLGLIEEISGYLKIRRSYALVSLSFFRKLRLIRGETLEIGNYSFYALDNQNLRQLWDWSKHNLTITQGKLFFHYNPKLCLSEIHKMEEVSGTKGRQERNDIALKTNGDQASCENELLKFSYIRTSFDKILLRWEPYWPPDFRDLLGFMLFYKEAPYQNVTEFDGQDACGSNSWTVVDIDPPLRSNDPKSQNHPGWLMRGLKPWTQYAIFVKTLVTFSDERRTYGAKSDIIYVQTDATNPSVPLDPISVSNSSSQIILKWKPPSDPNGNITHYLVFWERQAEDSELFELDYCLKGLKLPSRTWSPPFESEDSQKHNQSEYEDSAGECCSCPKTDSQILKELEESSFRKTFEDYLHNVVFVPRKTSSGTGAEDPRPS
Sequence of Insulin receptor (Homo sapiens) (P06213 763-1382 limits assumed): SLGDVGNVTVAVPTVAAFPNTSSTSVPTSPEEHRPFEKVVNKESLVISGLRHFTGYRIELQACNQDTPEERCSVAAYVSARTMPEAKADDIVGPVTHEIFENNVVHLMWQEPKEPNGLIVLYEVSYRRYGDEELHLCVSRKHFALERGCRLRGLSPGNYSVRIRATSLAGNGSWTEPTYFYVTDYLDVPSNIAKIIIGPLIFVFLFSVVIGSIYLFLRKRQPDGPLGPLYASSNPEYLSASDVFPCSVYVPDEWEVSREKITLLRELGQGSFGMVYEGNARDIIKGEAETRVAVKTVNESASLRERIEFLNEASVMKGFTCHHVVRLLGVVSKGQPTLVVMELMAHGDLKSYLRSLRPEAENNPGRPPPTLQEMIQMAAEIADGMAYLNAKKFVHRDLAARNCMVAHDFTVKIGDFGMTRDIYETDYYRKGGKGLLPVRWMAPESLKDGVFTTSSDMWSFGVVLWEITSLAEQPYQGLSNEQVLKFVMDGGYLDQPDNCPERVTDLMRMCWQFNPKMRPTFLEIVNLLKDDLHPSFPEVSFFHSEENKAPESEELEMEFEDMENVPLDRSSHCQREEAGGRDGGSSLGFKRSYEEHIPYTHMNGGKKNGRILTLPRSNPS
Sequence of Tyrosine-protein kinase Fyn (Homo sapiens) (P06241 2-537 limits assumed): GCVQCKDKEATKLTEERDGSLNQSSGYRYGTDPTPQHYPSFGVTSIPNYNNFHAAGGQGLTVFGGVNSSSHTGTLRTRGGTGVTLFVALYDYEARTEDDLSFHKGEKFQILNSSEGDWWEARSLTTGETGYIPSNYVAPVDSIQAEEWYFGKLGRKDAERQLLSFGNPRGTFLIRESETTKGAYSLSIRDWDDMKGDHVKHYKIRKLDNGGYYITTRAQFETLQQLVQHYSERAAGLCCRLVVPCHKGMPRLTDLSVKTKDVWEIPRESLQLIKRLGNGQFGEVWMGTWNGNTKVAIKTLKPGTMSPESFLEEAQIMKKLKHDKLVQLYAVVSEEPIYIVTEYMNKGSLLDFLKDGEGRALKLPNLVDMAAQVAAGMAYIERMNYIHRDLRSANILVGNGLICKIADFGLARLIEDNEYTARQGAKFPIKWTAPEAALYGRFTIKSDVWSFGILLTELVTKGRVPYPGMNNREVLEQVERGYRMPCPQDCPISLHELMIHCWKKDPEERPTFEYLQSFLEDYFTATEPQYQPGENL
Sequence of Tyrosine-protein kinase HCK (Homo sapiens) (P08631 2-526 limits assumed): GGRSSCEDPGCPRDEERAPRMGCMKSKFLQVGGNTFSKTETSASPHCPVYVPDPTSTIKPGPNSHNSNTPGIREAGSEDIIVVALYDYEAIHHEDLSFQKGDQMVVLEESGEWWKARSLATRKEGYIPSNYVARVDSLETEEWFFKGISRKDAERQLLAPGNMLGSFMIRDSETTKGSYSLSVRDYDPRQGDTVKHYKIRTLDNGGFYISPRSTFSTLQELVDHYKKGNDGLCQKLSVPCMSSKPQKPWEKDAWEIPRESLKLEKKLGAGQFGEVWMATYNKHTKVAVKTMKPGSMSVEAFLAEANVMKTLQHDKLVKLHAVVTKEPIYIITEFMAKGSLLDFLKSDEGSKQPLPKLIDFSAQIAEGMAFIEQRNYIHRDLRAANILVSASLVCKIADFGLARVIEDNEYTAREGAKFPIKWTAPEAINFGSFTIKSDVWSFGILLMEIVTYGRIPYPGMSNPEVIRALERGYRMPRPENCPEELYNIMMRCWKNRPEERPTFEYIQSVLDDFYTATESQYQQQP
Sequence of Macrophage colony-stimulating factor 1 receptor (Homo sapiens) (P07333 whole entry): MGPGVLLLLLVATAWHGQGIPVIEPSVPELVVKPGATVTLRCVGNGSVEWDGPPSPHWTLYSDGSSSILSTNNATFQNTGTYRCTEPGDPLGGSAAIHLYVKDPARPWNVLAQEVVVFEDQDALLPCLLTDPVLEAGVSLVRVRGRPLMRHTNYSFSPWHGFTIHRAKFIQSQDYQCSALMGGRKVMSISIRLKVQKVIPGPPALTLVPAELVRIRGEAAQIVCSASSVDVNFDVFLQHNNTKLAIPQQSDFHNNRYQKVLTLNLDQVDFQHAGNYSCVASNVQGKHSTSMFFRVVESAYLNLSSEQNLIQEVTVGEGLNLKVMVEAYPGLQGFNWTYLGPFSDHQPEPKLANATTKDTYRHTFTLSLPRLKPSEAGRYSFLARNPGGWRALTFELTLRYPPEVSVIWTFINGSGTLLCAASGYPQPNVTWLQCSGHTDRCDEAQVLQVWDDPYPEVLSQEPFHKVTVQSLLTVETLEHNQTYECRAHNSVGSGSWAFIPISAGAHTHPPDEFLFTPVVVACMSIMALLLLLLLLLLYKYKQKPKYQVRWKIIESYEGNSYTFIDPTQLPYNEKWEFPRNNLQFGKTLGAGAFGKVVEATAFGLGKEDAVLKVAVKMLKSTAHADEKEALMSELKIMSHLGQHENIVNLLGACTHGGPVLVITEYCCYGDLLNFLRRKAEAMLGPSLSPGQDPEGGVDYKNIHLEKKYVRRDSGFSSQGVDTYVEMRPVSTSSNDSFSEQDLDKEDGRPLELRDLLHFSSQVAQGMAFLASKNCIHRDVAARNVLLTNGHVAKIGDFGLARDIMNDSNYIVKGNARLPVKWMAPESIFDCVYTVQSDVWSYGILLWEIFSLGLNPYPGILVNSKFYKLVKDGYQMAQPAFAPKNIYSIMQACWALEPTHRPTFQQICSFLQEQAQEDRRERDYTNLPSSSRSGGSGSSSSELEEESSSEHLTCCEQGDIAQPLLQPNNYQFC
Sequence of Vascular endothelial growth factor receptor 3 (Homo sapiens) (P35916 whole entry): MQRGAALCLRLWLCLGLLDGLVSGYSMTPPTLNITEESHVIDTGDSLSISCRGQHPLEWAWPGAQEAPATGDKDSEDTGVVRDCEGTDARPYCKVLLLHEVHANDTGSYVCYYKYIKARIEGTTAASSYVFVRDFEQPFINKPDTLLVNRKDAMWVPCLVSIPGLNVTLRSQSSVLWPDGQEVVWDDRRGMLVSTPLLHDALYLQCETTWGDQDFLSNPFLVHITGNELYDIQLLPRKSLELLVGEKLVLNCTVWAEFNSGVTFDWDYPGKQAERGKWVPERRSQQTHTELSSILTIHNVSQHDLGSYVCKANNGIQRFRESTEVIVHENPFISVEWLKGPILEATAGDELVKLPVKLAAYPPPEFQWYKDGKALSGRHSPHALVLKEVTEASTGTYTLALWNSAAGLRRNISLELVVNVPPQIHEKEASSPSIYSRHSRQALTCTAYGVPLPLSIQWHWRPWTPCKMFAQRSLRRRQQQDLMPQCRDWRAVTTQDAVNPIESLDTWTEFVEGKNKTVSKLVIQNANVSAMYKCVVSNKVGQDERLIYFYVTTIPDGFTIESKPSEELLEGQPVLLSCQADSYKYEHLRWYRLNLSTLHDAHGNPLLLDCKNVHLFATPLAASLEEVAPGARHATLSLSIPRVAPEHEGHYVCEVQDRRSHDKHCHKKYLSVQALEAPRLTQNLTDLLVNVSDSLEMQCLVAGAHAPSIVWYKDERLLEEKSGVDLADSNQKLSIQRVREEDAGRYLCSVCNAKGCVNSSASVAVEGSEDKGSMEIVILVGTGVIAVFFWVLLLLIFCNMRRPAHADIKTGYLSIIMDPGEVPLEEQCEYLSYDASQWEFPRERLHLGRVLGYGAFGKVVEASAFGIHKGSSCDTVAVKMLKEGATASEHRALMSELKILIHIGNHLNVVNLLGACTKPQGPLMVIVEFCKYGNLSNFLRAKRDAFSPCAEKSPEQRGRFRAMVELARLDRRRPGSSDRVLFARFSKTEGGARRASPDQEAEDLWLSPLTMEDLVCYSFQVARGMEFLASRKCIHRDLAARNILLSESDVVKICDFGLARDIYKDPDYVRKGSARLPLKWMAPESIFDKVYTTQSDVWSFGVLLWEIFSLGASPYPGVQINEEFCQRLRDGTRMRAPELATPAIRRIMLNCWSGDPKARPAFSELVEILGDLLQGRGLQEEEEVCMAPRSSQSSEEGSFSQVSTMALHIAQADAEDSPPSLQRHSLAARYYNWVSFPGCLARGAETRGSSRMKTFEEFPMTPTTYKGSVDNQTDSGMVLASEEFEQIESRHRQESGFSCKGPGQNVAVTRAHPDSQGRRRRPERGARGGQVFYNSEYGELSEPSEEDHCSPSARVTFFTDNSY

As to `COc1cc(Nc2ncc3c(C)nc(-c4cccc(Oc5ccccc5)c4)n3n2)cc(OC)c1OC`, the inhibition is 81.4% in assay [1]; 3.03% in assay [2]; 20.2% in assay [3]; -1.15% in assay [4]; 0.93% in assay [5]; 1.83% in [6]. For the same compound, the inhibition was 22.3% in assay [7]; 1.2% in assay [8]; 8.45% in [9]; 3.59% in [10]; 5.25% in assay [11]; 3.82% in assay [12]. Also, the inhibition in [13] was 5.13%; in assay [14] it was 5.22%; in assay [15], 8.16%; in assay [16], 2.99%; in assay [17], 3.66%; in assay [18] it was 0.96%.
As to `O=C(Nc1ccc(Oc2ccc3[nH]c(NC(=O)c4ccccc4)nc3c2)cc1)Nc1cc(C(F)(F)F)ccc1F`, the inhibition in assay [1] was found to be 10.3%; in assay [19], 2.66%; in assay [20], 1.84%; in assay [2] it was 5.51%; in [3] it was 14%; in [4] it was 14.1%. The inhibition in assay [5] came out at 36.2%; in [6] it was 4.75%; in [7], 48.1%; in [8], 3.06%; in assay [9], 21.5%; in assay [10] it was 7.45%. Further, the inhibition in assay [11] amounted to 21.8%; in assay [12], 10.6%; in assay [13], 7.91%; in [14], 2%; in assay [15], 2.26%; in assay [16] it was 2.66%. Further, the inhibition in assay [17] amounted to 3.55%; in assay [18] it was 1.11%.
Regarding `CN(C)c1ccc2c(c1)/C(=C/Nc1ccc(S(N)(=O)=O)cc1)C(=O)N2`, the inhibition in assay [1] worked out at 4.93%; in assay [19], 2.05%; in assay [20], 2.41%; in [2], 5.45%; in [3], 33.6%; in [5], 55%. Besides, the inhibition in [6] was found to be 4.82%; in assay [7], 18.8%; in assay [8] it was 2.68%; in assay [9], 13.1%; in [10] it was 4.88%; in assay [11] it was 20.5%. For the same compound, the inhibition in [12] was 9.21%; in assay [13], 11.9%; in [14], 3.88%; in assay [15], 6.31%; in assay [16], 0.97%; in assay [17] it was 3.14%. Also, the inhibition in [18] worked out at 1.03%.
Regarding `CCS(=O)(=O)c1ccc(OC)c(Nc2ncc(-c3ccccc3Cl)o2)c1`, the inhibition in assay [1] turned out to be 6.89%; in assay [19] it was 0.86%; in assay [20], 3.51%; in assay [3], 17.4%; in assay [4] it was 7.55%; in assay [5] it was 29.9%. The inhibition in [6] amounted to 9.53%; in [7], 40.3%; in assay [8], 2.29%; in assay [9], 19.1%; in assay [10] it was 4.06%; in [11], 11.8%. The inhibition in [12] was 1.62%; in assay [13] it was 5.87%; in assay [14] it was -0.92%; in [15], 3.26%; in [16], 1.25%; in [17], 3.78%. For the same compound, the inhibition in [18] stood at 0.29%.

A word on the inhibition: it is the change of the read-out against control, counted positive when it falls.
